# Measurements taken from PubChem BioAssay (NCATS).
# Records with an inconclusive call do not appear. Entries that show only a call come without a potency. Calls of active or inactive are those of the source. Calls follow the shape of the dose curve; as a rule, active = well fitted cell-killing curve with a large enough effect; inconclusive = small, poorly fitted or top-dose-only effect, or effect the other way; inactive = no such curve, though single readings can be large or run the other way.
# What was measured:
# [1] = Quantitative High-Throughput drug screen in 47 multiple myeloma cell lines against the NCATS MIPE library collection: PCM6_Riken cell viability assay (AID 1919870); also: nearly all actives have a fitted effect of over 30% in size; also: potency is read from the fitted curve at half-maximal effect
# Method in brief: (§1)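 Viability after 48 h drug exposure was measured as ATP-dependent luminescence. Cells, 500 per well, sat at 37 °C under 5% CO2; DMSO wells set 100%, media-only wells 0%.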
# [2] = Quantitative High-Throughput drug screen in 47 multiple myeloma cell lines against the NCATS MIPE library collection: KMS11_JCRBsus cell viability assay (AID 1919873); also: nearly all actives have a fitted effect of over 50% in size; also: potency is read from the fitted curve at half-maximal effect
# Method in brief: as §1
# [3] = Quantitative High-Throughput drug screen in 47 multiple myeloma cell lines against the NCATS MIPE library collection: RPMI8226_ATCC cell viability assay (AID 1919871); also: nearly all actives have a fitted effect of over 30% in size; also: potency is read from the fitted curve at half-maximal effect
# Method in brief: as §1
# [4] = Quantitative High-Throughput drug screen in 47 multiple myeloma cell lines against the NCATS MIPE library collection: OPM2_DSMZ cell viability assay (AID 1919872); also: nearly all actives have a fitted effect of over 30% in size
# Method in brief: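 Myeloma cells (500 per well) were exposed to MIPE 4.0 compounds by pin transfer and incubated 48 hours at 37C, 5% CO2. Viability was read as ATP by CellTiter-Glo luminescence, normalised to DMSO (100%) and media-only (0%) wells.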
# [5] = Quantitative High-Throughput drug screen in 47 multiple myeloma cell lines against the NCATS MIPE library collection: PE2_PLB cell viability assay (AID 1919869); also: nearly all actives have a fitted effect of over 35% in size; also: potency is read from the fitted curve at half-maximal effect
# Method in brief: as §1
# [6] = Quantitative High-Throughput drug screen in 47 multiple myeloma cell lines against the NCATS MIPE library collection: KMS28BM_JCRB cell viability assay (AID 1919874); also: nearly all actives have a fitted effect of over 35% in size; also: potency is read from the fitted curve at half-maximal effect
# Method in brief: as §1
structure (smiles),measurement,setting,value
C[C@](N)(Cc1ccc(O)c(O)c1)C(=O)O,Potency,[1],inactive
same,Potency,[2],7.43 µM (active)
CCOC(=O)Nc1ccc(NCc2ccc(F)cc2)nc1N,Potency,[3],inactive
same,Potency,[4],inactive
O=C(CCCN1CCC(O)(c2ccc(Cl)cc2)CC1)c1ccc(F)cc1,Potency,[4],inactive
same,Potency,[2],23.5 µM (active)
CN(C)c1nc(N(C)C)nc(N(C)C)n1,Potency,[5],inactive
same,Potency,[4],inactive
NC(CO)C(=O)NNCc1ccc(O)c(O)c1O (stereo not given),Potency,[1],inactive
same,Potency,[6],23.5 µM (active)
OCCN(CCO)c1nc(N2CCCCC2)c2nc(N(CCO)CCO)nc(N3CCCCC3)c2n1,Potency,[2],16.6 µM (active)
Clc1ccccc1C(c1ccccc1)(c1ccccc1)n1ccnc1,Potency,[3],14.8 µM (active)
Cc1ccc(-c2cc(C(F)(F)F)nn2-c2ccc(S(N)(=O)=O)cc2)cc1,Potency,[5],inactive
same,Potency,[4],inactive
CC(COc1ccccc1)N(CCCl)Cc1ccccc1 (stereo not given),Potency,[3],inactive
same,Potency,[2],inactive
Clc1ccc2c(c1)C(N1CCNCC1)=Nc1ccccc1O2,Potency,[4],inactive
Nc1ccn([C@H]2CC[C@@H](CO)O2)c(=O)n1,Potency,[5],inactive
same,Potency,[2],inactive
same,Potency,[6],inactive
CC(C)(Oc1ccc(C2CC2(Cl)Cl)cc1)C(=O)O (stereo not given),Potency,[5],inactive
same,Potency,[3],inactive
same,Potency,[2],inactive
CC(C)Cc1ccc(C(C)C(=O)O)cc1 (stereo not given),Potency,[5],inactive
same,Potency,[3],inactive
same,Potency,[2],inactive
Cc1cn([C@H]2C=C[C@@H](CO)O2)c(=O)[nH]c1=O,Potency,[3],inactive
N[C@@H](Cc1c[nH]c2ccc(O)cc12)C(=O)O,Potency,[3],1.05 µM (active)
same,Potency,[4],inactive
same,Potency,[2],inactive
same,Potency,[6],inactive
CC1COc2c(N3CCN(C)CC3)c(F)cc3c(=O)c(C(=O)O)cn1c23 (stereo not given),Potency,[3],inactive
CC12CC3CC(C)(C1)CC(N)(C3)C2,Potency,[1],20.9 µM (active)
same,Potency,[6],2.64 µM (active)
COC(=O)Nc1nc2ccc(C(=O)c3cccs3)cc2[nH]1,Potency,[5],0.0235 µM (active)
same,Potency,[3],0.526 µM (active)
same,Potency,[6],inactive
COc1nc(C)nc(Cl)c1NC1=NCCN1,Potency,[2],inactive
CCCCc1oc2ccccc2c1C(=O)c1cc(I)c(OCCN(CC)CC)c(I)c1,Potency,[1],20.9 µM (active)
same,Potency,[3],18.7 µM (active)
CN1CCN2c3ccccc3Cc3ccccc3C2C1 (stereo not given),Potency,[2],23.5 µM (active)
same,Potency,[6],23.5 µM (active)
Cn1ccc2cc3c(cc21)CCN3C(=O)Nc1cccnc1,Potency,[1],23.5 µM (active)
same,Potency,[3],inactive
Fc1ccc([C@@H]2CCNC[C@H]2COc2ccc3c(c2)OCO3)cc1,Potency,[1],inactive
same,Potency,[2],23.5 µM (active)
O=C(c1ccc(OCCN2CCCCC2)cc1)c1c(-c2ccc(O)cc2)sc2cc(O)ccc12,Potency,[1],18.7 µM (active)
same,Potency,[3],14.8 µM (active)
same,Potency,[2],16.6 µM (active)
same,Potency,[6],23.5 µM (active)
